Measured values reported in PubChem BioAssay.
A number with no mark means an inactive call. For some assays here: Results with a measured potency or affinity are listed apart. Activity calls are given as the source filed them. Unless noted, the rule behind the calls is not given here.

Legend:
[1] = antimalarial activity against Dd2 strain (AID 2302;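 active = growth inhibition above 50% at the single 2 µM test dose, taken to imply half-maximal potency below 2 µM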;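 note: 0% = DMSO untreated growth and 100% = chloroquine plus artemisinin killed control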); details: P. falciparum Dd2 in RBCs, LDH growth readout, 72 h; at 2 µM; stronger effect = higher value
[2] = human hepatoma cell viability loss – ATP luminescence, cytotoxicity control for P. falciparum antimalarial project, primary screen (AID 2303;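 active = inhibition above 50%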;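 note: 0% = DMSO wells and 100% = digitonin-killed cells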); details: HepG2 viability, 24-48 h, at 10 µM, stronger effect = higher value
[3] = molecular target: L-lactate dehydrogenase (Plasmodium falciparum (isolate CDC / Honduras)) (UniProt Q27743); test: PfLDH activity inhibition – cell lysate, 3D7 strain, counter-screen for P. falciparum growth inhibition project (AID 2304);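 note: 0% = vehicle and 100% = reference inhibitor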; details: P. falciparum 3D7 crude extract, LDH APAD/NBT absorbance; at 2 µM; stronger effect = higher value
[4] = inhibition of 3D7 malaria parasite growth – strain 3D7 (AID 2306);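 note: 0% = DMSO wells and 100% = chloroquine plus artemisinin control wells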; details: P. falciparum 3D7 erythrocytic growth, LDH absorbance, 72 h; at 2 µM; stronger effect = higher value
[5] = molecular target: Calcium-dependent protein kinase 1 (Plasmodium falciparum (isolate 3D7)) (UniProt P62344); test: PfCDPK1 kinase inhibitors, biochemical, TCAMS library (AID 1159585; cut-off not given, nearly all actives have IC50 up to about 0.98 µM;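 note: inhibitors leave more ATP so luminescence rises with inhibition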); details: recombinant PfCDPK1, Kinase-Glo ATP depletion luminescence
[6] = molecular target: Plasmodium falciparum protein kinase 6 (PK6, PF3D7_1337100) (UniProt Q8IDW1); test: PfPK6 kinase inhibitors, biochemical, TCAMS library (AID 1159586); details: recombinant PfPK6, Kinase-Glo ATP depletion luminescence
[7] = molecular target: Protein kinase 7 (PK7), Plasmodium falciparum 3D7 (PF3D7_0213400) (UniProt Q7YTF7); test: inhibition of Plasmodium PK7 catalytic activity – biochemical, TCAMS antimalarial set, Kinase-Glo luminescence (AID 1159587); details: recombinant PfPK7, Kinase-Glo ATP depletion luminescence
[8] = molecular target: Calcium-dependent protein kinase 4 (Plasmodium falciparum (isolate 3D7)) (UniProt Q8IBS5); test: PfCDPK4 kinase inhibitors, biochemical, TCAMS library (AID 1159588; cut-off not given, nearly all actives have IC50 up to about 0.91 µM); details: recombinant PfCDPK4, Kinase-Glo ATP depletion luminescence
Sequence of Calcium-dependent protein kinase 4 (Plasmodium falciparum (isolate 3D7)) (Q8IBS5 whole entry, looked up): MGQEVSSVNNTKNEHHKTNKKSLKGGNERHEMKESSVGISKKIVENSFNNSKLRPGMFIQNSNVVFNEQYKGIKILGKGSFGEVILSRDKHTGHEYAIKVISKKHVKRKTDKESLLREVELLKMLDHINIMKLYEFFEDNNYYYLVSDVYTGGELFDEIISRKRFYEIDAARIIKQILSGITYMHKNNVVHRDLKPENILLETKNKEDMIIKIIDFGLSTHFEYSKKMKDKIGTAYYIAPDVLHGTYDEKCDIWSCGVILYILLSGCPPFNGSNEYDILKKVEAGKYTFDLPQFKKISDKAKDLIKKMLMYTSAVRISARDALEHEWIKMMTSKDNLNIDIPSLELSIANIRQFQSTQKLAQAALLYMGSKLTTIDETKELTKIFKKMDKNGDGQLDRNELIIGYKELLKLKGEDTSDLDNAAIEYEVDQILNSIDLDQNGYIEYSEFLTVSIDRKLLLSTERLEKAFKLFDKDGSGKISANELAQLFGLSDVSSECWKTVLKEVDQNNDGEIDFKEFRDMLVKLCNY

Sequence of Calcium-dependent protein kinase 1 (Plasmodium falciparum (isolate 3D7)) (P62344 whole entry, looked up): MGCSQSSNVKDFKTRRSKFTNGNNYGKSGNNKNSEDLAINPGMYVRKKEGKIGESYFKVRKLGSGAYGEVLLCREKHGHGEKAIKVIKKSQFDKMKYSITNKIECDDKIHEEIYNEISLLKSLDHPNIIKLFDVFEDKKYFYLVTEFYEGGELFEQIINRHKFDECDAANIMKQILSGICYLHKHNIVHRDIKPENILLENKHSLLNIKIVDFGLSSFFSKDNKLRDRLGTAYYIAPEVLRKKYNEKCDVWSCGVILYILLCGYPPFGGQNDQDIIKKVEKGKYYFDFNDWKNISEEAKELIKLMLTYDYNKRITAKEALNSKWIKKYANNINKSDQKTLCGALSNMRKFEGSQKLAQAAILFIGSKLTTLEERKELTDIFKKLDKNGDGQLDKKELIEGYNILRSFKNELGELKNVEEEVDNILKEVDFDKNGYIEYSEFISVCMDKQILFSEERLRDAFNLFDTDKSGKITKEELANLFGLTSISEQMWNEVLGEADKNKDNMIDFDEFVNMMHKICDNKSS
Sequence of L-lactate dehydrogenase (Plasmodium falciparum (isolate CDC / Honduras)) (Q27743 whole entry, looked up): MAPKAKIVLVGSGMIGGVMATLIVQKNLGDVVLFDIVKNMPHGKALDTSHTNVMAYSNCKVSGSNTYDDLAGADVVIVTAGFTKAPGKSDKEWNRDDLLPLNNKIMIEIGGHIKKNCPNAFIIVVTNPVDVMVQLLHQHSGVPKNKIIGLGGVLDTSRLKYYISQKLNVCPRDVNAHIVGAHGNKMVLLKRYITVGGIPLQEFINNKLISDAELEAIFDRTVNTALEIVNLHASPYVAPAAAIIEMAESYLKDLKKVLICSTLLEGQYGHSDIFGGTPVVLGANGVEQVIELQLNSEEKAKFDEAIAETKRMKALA
Sequence of Plasmodium falciparum protein kinase 6 (PK6, PF3D7_1337100) (Q8IDW1 1-305): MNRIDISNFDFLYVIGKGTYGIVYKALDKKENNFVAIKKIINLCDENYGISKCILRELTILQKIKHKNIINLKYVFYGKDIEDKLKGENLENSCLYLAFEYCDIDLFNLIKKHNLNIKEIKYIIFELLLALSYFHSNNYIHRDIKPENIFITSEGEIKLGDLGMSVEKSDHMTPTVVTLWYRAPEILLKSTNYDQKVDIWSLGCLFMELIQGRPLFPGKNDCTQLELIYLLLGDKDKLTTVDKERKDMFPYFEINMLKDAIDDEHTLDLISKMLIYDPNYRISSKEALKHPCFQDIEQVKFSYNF
Sequence of Protein kinase 7 (PK7), Plasmodium falciparum 3D7 (PF3D7_0213400) (Q7YTF7 1-343): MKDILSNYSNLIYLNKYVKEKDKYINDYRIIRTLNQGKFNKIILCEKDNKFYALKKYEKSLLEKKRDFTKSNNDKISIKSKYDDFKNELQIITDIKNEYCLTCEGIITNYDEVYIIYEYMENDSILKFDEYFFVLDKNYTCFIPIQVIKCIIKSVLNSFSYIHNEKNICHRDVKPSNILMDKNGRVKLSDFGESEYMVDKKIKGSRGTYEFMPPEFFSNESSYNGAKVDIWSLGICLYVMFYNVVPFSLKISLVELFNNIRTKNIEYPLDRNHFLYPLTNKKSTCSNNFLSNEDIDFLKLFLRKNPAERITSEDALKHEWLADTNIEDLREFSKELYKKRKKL

Row | Compound | growth inhibition [1] | inhibition [2] | inhibition [3] | growth inhibition [4] | outcome [5] | outcome [6] | outcome [7] | outcome [8]
1 | COc1ccc(CNC(=O)NC2CCN(c3ccnc(Nc4cc(OC)c(OC)c(OC)c4)n3)C2)cc1 (stereo not given) | 90% (active) | -2% | 3% | 91% (active) | inactive | inactive | inactive | inactive
2 | O=[N+]([O-])c1cccc(NC(=S)N2CCCN(Cc3ccc(F)cc3F)CC2)c1 | 98% (active) | 5% | -1% | 99% (active) | inactive | inactive | inactive | inactive
3 | CCCC(C)NC(=O)/C=C/c1ccccc1-c1cccc(OC)c1 (stereo not given) | 59% (active) | 0% | 3% | 87% (active) | inactive | inactive | inactive | inactive
4 | CCOC(=O)c1c[nH]c2c(ccc3ccccc32)c1=O | 96% (active) | -5% | 3% | 96% (active) | inactive | inactive | inactive | inactive
5 | COc1ccc2nccc([C@@H](O)CN3CCC(NC(=O)C(c4cc5ccccc5o4)N4CCN(Cc5ccccc5)CC4)CC3)c2c1 (stereo not given in full) | 75% (active) | 30% | -5% | 91% (active) | inactive | inactive | inactive | inactive
6 | CC(Oc1ccc(NC(=O)c2cccs2)cc1)C(=O)c1ccc(Cl)cc1 (stereo not given) | 83% (active) | -1% | 1% | 92% (active) | inactive | inactive | inactive | inactive
7 | COc1cccc2c(NN=Cc3ccccc3[N+](=O)[O-])cc(C)nc12 | 32% | -6% | -5% | 99% (active) | inactive | inactive | inactive | inactive
8 | CCCCc1ccc(C(=O)Nc2ccc3nc(N4CCN(C)CC4)cc(C)c3c2)cc1 | 21% | 44% | -6% | 90% (active) | inactive | inactive | inactive | inactive
9 | C[C@@H](CC1CCCCC1)NCc1cccc(NS(=O)(=O)c2ccc(O)c(-c3ccno3)c2)c1 | 4% | -2% | -6% | 88% (active) | inactive | inactive | inactive | inactive
10 | COCCNCc1ccc(-c2ccccc2CNC2CCN(Cc3ccccc3)CC2)cc1 | 28% | 17% | -1% | 97% (active) | inactive | inactive | inactive | inactive
11 | c1ccc(CCNCc2ccc(-c3cccc(CNc4ccc5ncccc5c4)c3)cc2)cc1 | 17% | 30% | 3% | 91% (active) | inactive | inactive | inactive | inactive
12 | COc1ccc(-c2ccc(NC(=O)c3cccc(Cl)c3)c(F)c2)cc1CN1CCCN(C)CC1 | 42% | 43% | 0% | 100% (active) | inactive | inactive | inactive | inactive
13 | CCCCCOc1ccc(NC2=CC(=O)C(=O)c3ccccc32)cc1 | 96% (active) | 10% | -4% | 99% (active) | inactive | inactive | inactive | inactive
14 | COc1ccc(N2CCN(CCCCNC(=O)c3ccc(NC(=O)c4cc(Cl)cc(Cl)c4)cc3)CC2)c(OC)c1 | 84% (active) | 21% | 2% | 100% (active) | inactive | inactive | inactive | inactive
15 | Cc1nnsc1C(=O)Nc1ccc(-c2ccc(-c3nc4c(C)cccc4[nH]3)s2)cc1 | 61% (active) | 63% (active) | 2% | 100% (active) | inactive | inactive | inactive | inactive
16 | CC(C)n1c(C2CCN(CC3CCN(C(=O)/C=C/c4ccc(Cl)c(Cl)c4)CC3)CC2)nc2ccccc21 | 7% | 36% | 2% | 94% (active) | inactive | inactive | inactive | inactive
17 | O=C(NCCCCN1CCC(c2ccc3c(c2OCc2ccncc2)CCCC3)CC1)c1ccc(-c2ccc(C(F)(F)F)cc2)cc1 | 92% (active) | 96% (active) | 3% | 101% (active) | inactive | inactive | inactive | inactive
18 | C[C@@H]1CN(c2cnn(C/C=C/c3ccc(NC(=O)c4ccc(Cl)cc4)cc3)c(=O)c2Cl)C[C@H](C)N1 | 82% (active) | 25% | -2% | 88% (active) | inactive | inactive | inactive | inactive
19 | N#Cc1ccc2c(c1)CCN(CCC1CCC(NC(=O)/C=C/c3cc(Br)cs3)CC1)CC2 (stereo not given) | 1% | 3% | 5% | 93% (active) | inactive | inactive | inactive | inactive
20 | C=CCN1C(=O)c2[nH]nc(-c3cc(C)c(C)cc3O)c2C1c1cccc(Br)c1 (stereo not given) | 82% (active) | -14% | -3% | 90% (active) | inactive | inactive | inactive | inactive

Row | Compound | growth inhibition [1] | inhibition [2] | inhibition [3] | growth inhibition [4] | outcome [5] | outcome [6] | outcome [7] | outcome [8]
21 | CCN1CCC(N(CCCCCCCCc2ccc(C(F)(F)F)cc2)C(=O)Cn2c(CCc3cccc(F)c3F)cc(=O)c3ccccc32)CC1 | 65% (active) | 89% (active) | 2% | 88% (active) | inactive | inactive | inactive | inactive
22 | Cc1ccc(C(=O)N2CCc3cc4nccc(N5CCN6CCC[C@H]6C5)c4cc32)cc1 | 13% | 5% | -5% | 95% (active) | inactive | inactive | inactive | inactive
23 | COc1ccc2nc3cc(Cl)ccc3c(NCCCCN3CCNCC3)c2c1 | 75% (active) | 29% | -5% | 102% (active) | inactive | inactive | inactive | inactive
24 | CCc1nn2c(Nc3ccncc3)cc(C)nc2c1-c1ccccc1 | 98% (active) | 4% | 0% | 100% (active) | inactive | inactive | inactive | inactive
25 | Cn1cc(CN2CCCC(COC(c3ccccc3)c3ccccc3)C2)cn1 (stereo not given) | 99% (active) | 24% | 0% | 99% (active) | inactive | inactive | inactive | inactive
26 | O=C1c2ccccc2CN1CCCN1CCC(Oc2ccc(F)cc2)CC1 | 1% | 14% | 3% | 97% (active) | inactive | inactive | inactive | inactive
27 | CC(C)CNCc1cccc(-c2ccccc2CN(C(=O)NCCc2ccccc2)C2CCN(Cc3ccccc3)CC2)c1 | 82% (active) | 42% | -6% | 89% (active) | inactive | inactive | inactive | inactive
28 | N#Cc1ccc2c(c1)CN(C1CCC(NC(=O)C3=Cc4cc(Cl)ccc4OC3)CC1)CCC2 (stereo not given) | 8% | -5% | 2% | 93% (active) | inactive | inactive | inactive | inactive
29 | CN=C(N)c1ccc(NC(=O)Nc2ccc(C(N)=NC)cc2)cc1 | 71% (active) | -5% | -2% | 84% (active) | inactive | inactive | inactive | inactive
30 | COc1ccc(-c2onc(C(F)(F)F)c2-c2cc3ccccc3o2)c(O)c1 | 15% | 6% | 0% | 93% (active) | inactive | inactive | inactive | inactive
31 | COc1cccc2c(NN=Cc3ccccc3F)ccnc12 | 37% | 6% | 1% | 96% (active) | inactive | inactive | inactive | inactive
32 | O=C1CC(C(=O)O)CC(=O)N1 | 88% (active) | -3% | 6% | 94% (active) | inactive | inactive | inactive | inactive
33 | Fc1ccccc1COc1ccc(Nc2ncnc3ccc(-c4nnc(C(F)(F)F)o4)cc23)cc1Cl | 46% | 7% | 4% | 100% (active) | inactive | inactive | inactive | inactive
34 | O=C(NC1CCN(CCC[C@]2(c3ccc(Cl)c(Cl)c3)CCCN(C(=O)c3ccccc3)C2)CC1)c1ccc(F)cc1 | 68% (active) | 52% (active) | -1% | 90% (active) | inactive | inactive | inactive | inactive
35 | CCCNc1ccc(-c2cc(C(N)=O)c3[nH]cc(C4CCN(S(=O)(=O)CC)CC4)c3c2)cn1 | 42% | 6% | -1% | 99% (active) | inactive | inactive | inactive | inactive
36 | CCCNCc1ccc(-c2ccc(CN(CC3CCCO3)C(=O)C3CC(=O)c4ccccc43)cc2)nc1 (stereo not given) | 65% (active) | 0% | 3% | 101% (active) | inactive | inactive | inactive | inactive
37 | O=C(Cc1ccc([N+](=O)[O-])cc1)N1CCc2cc3nccc(N4CCN5CCC[C@H]5C4)c3cc21 | 7% | -7% | -4% | 95% (active) | inactive | inactive | inactive | inactive
38 | COc1cc(O)c2c(=O)c(OC)c(-c3cccc(Cl)c3OC3O[C@H](CO)[C@@H](O)[C@H](O)[C@H]3O)oc2c1OC (stereo not given in full) | 6% | 16% | -2% | 101% (active) | inactive | inactive | inactive | inactive
39 | Cc1cccc2[nH]c(-c3ccc(-c4cccc(CN5CC(C)OC(C)C5)c4)s3)nc12 (stereo not given) | 79% (active) | 6% | -5% | 98% (active) | inactive | inactive | inactive | inactive
40 | Cn1cc(C(=O)Nc2cccc(-c3cccc(-c4nc5ccc(F)cc5[nH]4)c3)c2)n(C)c1=O | 50% (active) | 15% | -1% | 98% (active) | inactive | inactive | inactive | inactive
